Among the test systems are T-47D breast; BT-549 breast; MDA-MB-435 melanoma; SW-620 colon; MCF7 breast; HCT-116 colon; HCC-2998 colon; KM12 colon.
Test in all cases: NCI-60 one-dose screen, 48 h (100 = growth as untreated, 0 = no growth, -100 = all killed)
Holding throughout (details): 10 µM unless noted

This is part of a sample that, as a whole, favours compounds with a hit. Of some 83,000 tested, about 20% had one in any assay.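 In brief: 96-well plates, 48 h treatment, single concentration, percent growth endpoint.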 A number with no mark means an inactive call. The source made the active and inactive calls. How the source made its calls: active means growth percent below 10; inactive means the rest.

Take `COc1cc2c(c(OC)c1OC)C(=O)/C(=C/c1cc(C)c(O)c(C)c1)S2`: the growth was 47.6% with T-47D breast; 56.9% in the experiment on BT-549 breast; -37.2% (active) with MDA-MB-435 melanoma; 39.3% with SW-620 colon; 21.7% with MCF7 breast; 33.2% in the experiment on HCT-116 colon. The growth in the experiment on HCC-2998 colon was 46.4%.
`O=C(O)C1C[C@](O)(c2ccc(F)cc2)[C@@H](c2ccc(F)cc2)O1` (some centres not stated): the growth in the experiment on T-47D breast was 88.2%; in the experiment with BT-549 breast it was 71%; in the experiment on MDA-MB-435 melanoma, 99.1%; in the experiment with SW-620 colon, 116%; with MCF7 breast, 97.5%; in the experiment with HCT-116 colon it was 100%. Moreover, the growth in the experiment on HCC-2998 colon is 115%; in the experiment on KM12 colon it was 131%.
As for `O=C(/C=C/C12c3ccccc3C(c3ccccc31)C1C(=O)NC(=O)C12)c1ccccc1` (configuration not stated), the growth with T-47D breast was 51.7%; in the experiment with BT-549 breast, 23.6%; with MDA-MB-435 melanoma, 13.8%; in the experiment with SW-620 colon it was 19.1%; in the experiment on MCF7 breast, 9.25% (active); in the experiment on HCT-116 colon it was 14.3%. Moreover, the results for the growth with HCC-2998 colon and with KM12 colon were 10.4% and 9.85% (active), respectively.
`Nc1nc(N)c(-c2ccc(Cl)cc2)c(/C=C/c2ccc([N+](=O)[O-])cc2)n1`: the growth in the experiment on T-47D breast was 84.7%; in the experiment on BT-549 breast, 92.3%; with MDA-MB-435 melanoma it was 41.9%; in the experiment on SW-620 colon, 26.4%; in the experiment with MCF7 breast it was 82.2%; with HCT-116 colon, 48.9%. Moreover, the growth is 77.6% with HCC-2998 colon and 83.1% with KM12 colon.
Regarding `Cl.Fc1c[c-]c(-c2ccccn2)c(F)c1.[Pt].c1ccc([PH+](C[PH+](c2ccccc2)c2ccccc2)c2ccccc2)cc1`, the growth in the experiment on T-47D breast was -56.2% (active); with BT-549 breast, -85% (active); with MDA-MB-435 melanoma, -83.3% (active); in the experiment with SW-620 colon it was -78.1% (active); in the experiment on MCF7 breast, -83.7% (active); in the experiment on HCT-116 colon, -83.4% (active). The growth in the experiment with HCC-2998 colon is -87.4% (active); in the experiment on KM12 colon it was -82% (active).
On to `CC(C)c1ccc(C(=O)OC(=O)c2ccc(C(C)C)cc2)cc1`, for which the growth in the experiment on T-47D breast was 95.3%; in the experiment on BT-549 breast, 87.9%; in the experiment with MDA-MB-435 melanoma, 97%; in the experiment with SW-620 colon, 114%; in the experiment on MCF7 breast it was 98.1%; in the experiment on HCT-116 colon it was 97.4%. Also, the growth is 102% with HCC-2998 colon and 123% in the experiment on KM12 colon.
Take `CC(=[N-])N1CCC[C@@H](Nc2c3ccccc3nc3ccccc23)C1.[Cl][Pt].[NH-]CCC[NH-]`: the growth in the experiment on T-47D breast is 14.8%; in the experiment with BT-549 breast, 79%; with MDA-MB-435 melanoma, 81.9%; with SW-620 colon it was 20.5%; in the experiment on MCF7 breast, 10.6%; in the experiment with HCT-116 colon, 14.9%. The growth was 49.7% in the experiment on HCC-2998 colon and 49% in the experiment with KM12 colon.
`CN(C)c1ccc(/C=C2\C=C(c3ccccc3)N(CCc3ccccc3)C2=O)cc1`: the growth in the experiment with T-47D breast is 82.3%; in the experiment with BT-549 breast, 71.3%; in the experiment on MDA-MB-435 melanoma, 95.3%; in the experiment with SW-620 colon, 61.4%; in the experiment with MCF7 breast it was 60%; in the experiment with HCT-116 colon, 42.2%. Moreover, in the experiment on HCC-2998 colon, the growth was 75.5%.
Take `O=c1ccn(C2OC(F)(CO)C(O)C2F)c(=O)[nH]1` (configuration not stated): the growth in the experiment on T-47D breast is 81.2%; with BT-549 breast it was 101%; with MDA-MB-435 melanoma, 103%; in the experiment on SW-620 colon, 104%; in the experiment with MCF7 breast, 91.6%; in the experiment with HCT-116 colon, 104%. Also, the growth in the experiment with HCC-2998 colon is 99.1%.
For the molecule `COc1ccc(-n2nnc(C(=O)NCCc3c[nH]c4ccc(F)cc34)c2C)cc1`, the growth was 89.3% in the experiment on T-47D breast; 103% with BT-549 breast; 101% with MDA-MB-435 melanoma; 101% in the experiment on SW-620 colon; 95.7% with MCF7 breast; 93.5% in the experiment on HCT-116 colon. The growth in the experiment with HCC-2998 colon is 106%.
As for `C=CCOc1cccc(/C=C2\SC(=Nc3ccc(O)cc3)NC2=O)c1`, the growth in the experiment with T-47D breast is 60.9%; in the experiment on BT-549 breast, -16.3% (active); in the experiment on MDA-MB-435 melanoma it was -45.2% (active); in the experiment on SW-620 colon, 23.4%; in the experiment on MCF7 breast, 7.91% (active); in the experiment with HCT-116 colon, 5.94% (active). Moreover, the figures for the growth with HCC-2998 colon and in the experiment with KM12 colon were 10.6% and 6.22% (active), respectively.
For the molecule `CCn1c(Sc2nnc(NC(=O)CCN3CCCC3)s2)nc2c1c(=O)n(C)c(=O)n2C`, the growth in the experiment with T-47D breast is 102%; with BT-549 breast it was 110%; in the experiment on MDA-MB-435 melanoma it was 107%; in the experiment with SW-620 colon, 105%; in the experiment on MCF7 breast, 105%; in the experiment with HCT-116 colon, 105%. In addition, the growth with HCC-2998 colon is 114%.
Consider `C(=C\c1nc2ccccc2[nH]1)/c1nc2ccccc2[nH]1`, for which the growth in the experiment with T-47D breast is 78.2%; in the experiment with BT-549 breast, 118%; in the experiment on MDA-MB-435 melanoma, 104%; with SW-620 colon it was 108%; in the experiment on MCF7 breast, 74.4%; in the experiment with HCT-116 colon it was 104%. Besides, in the experiment with HCC-2998 colon, the growth is 88.4%.
Take `Cc1ccc(/C(=N\N=C(N)N)c2ccccc2)cc1`: the growth in the experiment on T-47D breast is 23%; in the experiment on BT-549 breast, 37.5%; in the experiment on MDA-MB-435 melanoma it was 0.321% (active); in the experiment on SW-620 colon, 30.3%; in the experiment with MCF7 breast, 5.02% (active); in the experiment on HCT-116 colon, -66.6% (active). In the experiment on HCC-2998 colon, the growth is -3.26% (active).
As for `CCOC(=O)c1c(C)nc2c(c1N)/C(=C/c1ccc(OC)cc1)C(=O)N2Cc1ccc(F)cc1`, the growth was -0.0776% (active) with T-47D breast; -85.5% (active) in the experiment on BT-549 breast; -62.1% (active) in the experiment with MDA-MB-435 melanoma; -58.9% (active) in the experiment with SW-620 colon; -35.7% (active) with MCF7 breast; -85.4% (active) with HCT-116 colon. In the experiment with HCC-2998 colon, the growth is -83.7% (active).
Consider `CCNCCNc1cc(-c2ccc(C#N)cc2)c(C#N)c2nc3ccccc3n12`, for which the growth is 37.5% with T-47D breast; 40.4% in the experiment with BT-549 breast; 13.9% in the experiment with MDA-MB-435 melanoma; -30.2% (active) in the experiment on SW-620 colon; 57.8% in the experiment with MCF7 breast; -27.2% (active) in the experiment on HCT-116 colon. Besides, the values for the growth with HCC-2998 colon and in the experiment on KM12 colon were 41% and 29%, respectively.
Regarding `O=C(NCCN1CCC(O)CC1)c1cc2c(o1)C(=O)c1ccccc1C2=O`, the growth in the experiment with T-47D breast was -44.6% (active); in the experiment with BT-549 breast, -94.4% (active); in the experiment on MDA-MB-435 melanoma, -91.8% (active); in the experiment on SW-620 colon, -78.3% (active); with MCF7 breast, -69.7% (active); in the experiment on HCT-116 colon, -81.5% (active). Also, the growth in the experiment on HCC-2998 colon is -92.9% (active).

Values taken from PubChem BioAssay (NCI).
